Laboratory results: PubChem BioAssay (NCATS)
Inconclusive results are not listed. Activity calls are given as the source filed them. Unless noted, calls come from the whole dose curve.

Test system: not listed separately
Assay: qHTS for Inhibitors of Plasmodium falciparum (CP250) proliferation (AID 504320; active = well fitted inhibition curve with a large enough effect)
Conditions: P. falciparum CP250 in erythrocytes, SYBR Green DNA, 72 h; series mostly up to 6.7 µM
In short: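 Erythrocytes infected with P. falciparum line (0.3% parasitemia, 2.5% hematocrit final) incubated with compounds 72 h at 37 °C, 5% CO2; SYBR Green lysis buffer added, fluorescence read next day. Normalized to 0.29 uM artemisinin and DMSO.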

Potency, inactive:
Cc1ccc2[nH]c3nc(CCCn4ccnc4-c4ccccc4)nnc3c2c1, COc1ccc(O[C@H]2C=C[C@@H](c3ccccc3)O[C@H]2COC(=O)CCC(C)=NOC[C@@H](O)COCc2ccco2)cc1, CCCCC1=CC2=CC(=O)C(C)(O)C(=O)C2=CO1 (stereo not drawn), C[C@@H]1CC[C@H]2C(=O)N(Cc3cccc([N+](=O)[O-])c3)C[C@H](O)CN2[C@@H]1c1cccc(Br)c1, COC(=O)CC1c2ccccc2C(Cc2ccc3c(c2)OCO3)=C(C)N1C(=O)OC (stereo not drawn), COCC1=C(C(=O)OC)C(c2ccccc2)N(C(C)=O)C(=O)N1 (stereo not drawn), COc1ccc2c(c1)C(=O)[C@@H](OC(=O)NCCc1ccc(OC)c(OC)c1)[C@H](c1ccc(OC)c(Br)c1)O2, COc1ccc(N2C=C3C(=O)C(C)(OC(=O)C4CCCC4)C(=O)C=C3C=C2c2ccsc2)cc1 (stereo not drawn), CC(CCN1CCCc2nc(C)c(C)cc21)=NOC[C@@H](O)[C@H]1O[C@@H]2OC(C)(C)O[C@H]2[C@@H]1O, C=CCOC(=O)N[C@H](c1ccc(-c2ccccc2)cc1)[C@H](C)C=CCC(=O)OC, CCN1C(=O)N(S(=O)(=O)c2ccc(C)cc2)C(c2ccccc2)C(C(=O)OC)=C1C (stereo not drawn)

Target: Atrial natriuretic peptide receptor 1 (Homo sapiens) (UniProt P16066)
Assay: Natriuretic polypeptide receptor (hNpr1) antagonism - Pilot CMLD screen (AID 1347052);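 note: HEK293 cells with hNpr1 stimulated by hNppA peptide at 0.1 nM; cGMP level read as GloSensor luciferase luminescence after agonist stimulation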
Conditions: HEK293 hNpr1 GloSensor cGMP luminescence, ANP-stimulated; series mostly up to 9.22 µM

Atrial natriuretic peptide receptor 1 (Homo sapiens), sequence (P16066 whole entry, looked up): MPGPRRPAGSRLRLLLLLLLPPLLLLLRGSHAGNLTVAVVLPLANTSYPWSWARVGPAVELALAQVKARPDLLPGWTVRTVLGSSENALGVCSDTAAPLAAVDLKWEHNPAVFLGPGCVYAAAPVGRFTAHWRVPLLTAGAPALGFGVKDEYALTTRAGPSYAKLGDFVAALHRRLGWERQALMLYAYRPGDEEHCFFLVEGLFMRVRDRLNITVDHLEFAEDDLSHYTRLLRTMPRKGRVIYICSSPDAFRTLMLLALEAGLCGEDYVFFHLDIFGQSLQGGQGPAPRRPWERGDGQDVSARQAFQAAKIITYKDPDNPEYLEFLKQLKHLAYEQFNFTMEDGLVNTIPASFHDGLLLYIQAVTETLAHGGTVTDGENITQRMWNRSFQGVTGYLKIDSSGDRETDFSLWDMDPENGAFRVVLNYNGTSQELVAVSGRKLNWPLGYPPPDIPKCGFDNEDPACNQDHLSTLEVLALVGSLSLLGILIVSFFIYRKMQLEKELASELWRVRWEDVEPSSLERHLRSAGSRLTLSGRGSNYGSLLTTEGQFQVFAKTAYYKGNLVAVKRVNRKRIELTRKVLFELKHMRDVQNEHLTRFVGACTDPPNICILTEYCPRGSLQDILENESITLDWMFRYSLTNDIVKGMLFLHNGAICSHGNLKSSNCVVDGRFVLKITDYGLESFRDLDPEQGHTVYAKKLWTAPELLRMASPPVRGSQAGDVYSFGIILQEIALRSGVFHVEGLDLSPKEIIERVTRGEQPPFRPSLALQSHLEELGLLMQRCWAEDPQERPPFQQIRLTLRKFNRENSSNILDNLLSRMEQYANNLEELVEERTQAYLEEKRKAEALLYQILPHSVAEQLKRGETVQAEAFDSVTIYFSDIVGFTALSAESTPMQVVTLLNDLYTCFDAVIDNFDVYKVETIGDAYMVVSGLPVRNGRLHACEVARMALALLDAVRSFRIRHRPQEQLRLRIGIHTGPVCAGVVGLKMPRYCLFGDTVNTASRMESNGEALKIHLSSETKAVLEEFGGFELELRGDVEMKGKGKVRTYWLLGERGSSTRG

Potency, inactive:
COc1ccc2c(c1)[C@H](C=Cc1ccccc1)[C@@H]([C@H](O)CO)O2, CC=CC(=O)C[C@H]1CC[C@@H](C)[C@@H](CCO)O1, CC(CCN1CCCCc2nc(C)c(C)cc21)=NO[C@H](C)c1cn([C@H](CO)Cc2ccccc2)nn1, CC1(C)OCC([C@H](O)C2=CCCCC2=O)CO1, C=CC[C@@]1(c2ccc(OC)cc2)Oc2ccccc2C2=NCCN=C21, C[C@H]1[C@@H](C(=O)N2CCCC2)CC(=O)C(=NOCc2ccccc2)C[C@H]1c1ccccc1, CCC12C=C(C=Cc3ccccc3)C(CC)(C1)C(c1ccccc1)CC2=O (stereo not drawn), C[C@H](NC(=O)N1CCc2nc(-c3ccccc3)c3c(c2C1)CO[C@@H](C)C3)c1ccccc1, COc1ccc(-c2nc3c(c4c2C[C@H](c2ccccc2)OC4)CN(C(=O)C2CC2)CC3)c(C)c1, COC(=O)C(=Cc1cc(Br)c(OC)c(Br)c1)C(=O)OC, COC(=O)CC=C[C@@H](C)[C@@H](C=NOC[C@@H](O)COCc1ccco1)NS(=O)(=O)c1ccc(C)cc1, COC1=C[C@H](C(=O)NC2CCN(Cc3ccccc3)CC2)[C@@]2(C)Cc3ccccc3[C@@H]2CC1=O, CC(C)OC(=O)[C@H](C)NC(=O)N1CCc2nc(-c3ccccc3)c3c(c2C1)CO[C@@H](C)C3, C=CCN1C(=O)CC[C@@]23C1=NC(C(=O)OC)=C(C(=O)OC)[C@@H]2N(CC#CC)c1ccccc13, COc1ccc(C=CNC(=O)c2ccc(OC)cc2)cc1, COC(=O)C1=C(C)N(Cc2ccco2)C(=O)NC1c1ccc(Br)cc1 (stereo not drawn), COc1ccc2c(c1)O[C@@H](c1cccc(C(F)(F)F)c1)[C@H](OC(=O)NC1CCCC1)C2=O, C[C@@H]1CC[C@H]2C(=O)N(Cc3ccc(Cl)cc3)C[C@@H](O)CN2[C@@H]1c1cccc(Br)c1, COC1=C[C@H](C(=O)N2CCCC2)[C@H](C)[C@@H](c2ccccc2)CC1=O, COc1cc(CCN2C(=O)NC(c3ccccc3)C(C(C)=O)=C2C)cc(OC)c1OC (stereo not drawn), CC(CCC(=O)OC[C@H]1O[C@H](C#Cc2ccccc2)C=C[C@H]1Oc1ccc(C)cc1)=NO[C@H](C)c1cn([C@H](CO)Cc2ccccc2)nn1, C#CC1(O)C2C=C(OC)C(=O)C1C(c1ccccc1)C2C (stereo not drawn), C=CCN1c2ccccc2[C@]23CCC(=O)N(CCCOC(C)C)C2=NC(C(=O)OC)=C(C(=O)OC)[C@H]13, Cc1cc2c(c(=O)o1)[C@H]1O[C@](c3ccsc3)(Cc3c1ccc1ccccc31)O2, CC1(OC(=O)CCc2ccccc2)C(=O)C=C2C=C(c3ccc(C#N)cc3)N(CC3CC3)C=C2C1=O (stereo not drawn), COC(=O)C1=C(C(=O)OC)[C@@H]2N(CC=C(C)C)c3ccccc3[C@@]23CCC(=O)N(CCc2ccccn2)C3=N1, COc1cc2c(cc1OC)[C@@]1(c3ccccc3)CCCC[C@H]1[C@@H]2NC(=O)C(F)(F)F
